Test results from PubChem BioAssay AID1508600 (Functional Genomics Laboratory (NCATS/FGL), 2020).
Among all 53,000 sequences or so, about 3,700 (7%) were called active.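 How the source made its calls: active means gene knockdowns whose robust z-score for IL-1 alpha signal is at least 2 or at most -2, so actives lie on both sides; inactive means the rest.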 The full list was thinned out, with actives kept by preference.

Assay: Components of the Cytosolic LPS Sensing Pathway: Gene Identification via Genome-wide siRNA Screen;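 further: robust z of the log signal after scaling to non-targeting control siRNA wells of the plate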
Settings: RAW264.7 macrophages, IL-1a HTRF, actives lie on both sides, screened at 100 nM (by protocol), cells primed 5 h with Pam3CSK4 first
How it was run: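 RAW264.7 mouse macrophages reverse-transfected with single siRNAs (100 nM final) for 48h, primed with Pam3CSK4 for 5 hours, then transfected with LipidA for 24 hour. Supernatant IL-1a read by HTRF; values normalized to negative-control median, log-transformed robust z-scores.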

Sequence | z-score
GCGAUUACUACUUGAAACUTT against Fa2h | -0.384 (inactive)
GCCCAUCACUUAUAGUGGGTT against Usf2 | -0.799 (inactive)
GGUUUGAGAGUGGUAAUCUTT against Agbl3 | 2.17 (active)
CGAGCUUUCACUGCUACAGTT against Ppargc1b | -1.35 (inactive)
GGGUAUUCCUUCCAACACCTT against Lrrc4 | -2.14 (active)
GGAUCCAUUUUGAGGAUUUTT against Vipr1 | -0.056 (inactive)
GGUAGAAAAGCUUCUGAAATT against Ap1g1 | 0.349 (inactive)
GGACGCGGGAAAAAUGUUCTT against Hnrnpab | 1.37 (inactive)
GGAAUACAUUCCUUUUAAGTT against Gpx3 | -1.27 (inactive)
GGUGUGGCUGUUCUGAUGATT against Olfr771 | 0.322 (inactive)
GGAGAAACUGAAACAAGCUTT against Gpc4 | 0.403 (inactive)
GGUACUCGAAUCUGACCUCTT against Nqo1 | 2.04 (active)
CCACAAGUUCCACACUCCATT against Olfr1163 | 0.42 (inactive)
GGAUAAAGAAGGUAUUCUUTT against Mccc1 | -0.891 (inactive)
GCUUUACUCCCUAAAUUCATT against Dmrt3 | 0.755 (inactive)
CCAAGAGAUUGCUAAUUGCTT against Runx1t1 | -0.695 (inactive)
CCUUCCACAAAUACUCAGGTT against S100a4 | 0.562 (inactive)
GGUCUUCCAAGGUCAGAAGTT against Cyp2d10 | 1.5 (inactive)
GCUUGUAUGAGAUUACCUATT against Ttc1 | 1.19 (inactive)
CCCUUCUCCACCUGAGAGUTT against Orm3 | -2.25 (active)
GGACACCUACUUGGUAUUGTT against Epor | -0.632 (inactive)
CGGUAGCCAUAUUAAUAUCTT against Spink2 | 0.417 (inactive)
GCUGCCUCUCACCAAGUAUTT against Creb3l3 | -1.43 (inactive)

Sequence | z-score
CCGCUCACGUGAAAAAGUUTT against Tars2 | 0.327 (inactive)
GGCGUAUUUGUCAUUUCUUTT against Dis3l | 0.013 (inactive)
CGAAUUUUGGAGAUGUAUGTT against Ddias | 0.376 (inactive)
GGAUCCUAAAACUGAGGAATT against Crtc2 | 0.22 (inactive)
GCAUUUCGAAGUGCCCUUGTT against Gpr146 | 1.22 (inactive)
GGGAAGAUUGAUUUUAUCGTT against Abcb11 | 2.31 (active)
GGGCCAAAUUUGAAUCCCUTT against Rcan1 | -2.09 (active)
GGUCUUCCAAGAAAAAGGCTT against a | 1.07 (inactive)
GCAUUGUGAAUAUUCAGAUTT against Cers4 | 0.623 (inactive)
GGUGAAACUAAAAAUGGUCTT against Egfl6 | -1.07 (inactive)
GGUAAGAAAACUGACCUUATT against Abra | -0.787 (inactive)
GCUUAUAAUGGCAAUAUUGTT against Nvl | 0.275 (inactive)
GGUCCUCUGGUUCAACAUUTT against Olfr638 | -0.405 (inactive)
GCAGUUGAGUCCACCUCAATT against Ccdc187 | 2.18 (active)
GGUAGUUAACACAAAAUUGTT against 4932438H23Rik | 0.334 (inactive)
GGUACUUCAUCGAUUCAGCTT against Zfp593 | -0.561 (inactive)
GCCUGGUAGUUAGUCAGAATT against Klf11 | 2.4 (active)
GGCUCACAUUGUAACUUAGTT against Krtap5-2 | 1.41 (inactive)
GGACACAGAUUAAUCAAGATT against Iftap | 0.144 (inactive)
GGCCUUCAUUGAGAUGAACTT against Ptbp1 | -1.17 (inactive)
GGCUCUGUUCUCCACAUUGTT against Phf5a | -1.6 (inactive)
GGCACUGUUGUGGCUGAAATT against Coro1a | 1.47 (inactive)
UGUAUCUUUCUGUAGUUCUTT against Taar7e | 0.195 (inactive)

Sequence | z-score
GGCCUGCUAUAUGCAUUCCTT against Krtap12-1 | 0.974 (inactive)
GGCCAAAGCCAGAAUCUCATT against Zfp281 | 3.07 (active)
CCAAUUGCUCUCCAUGAAATT against Coro1c | 0.331 (inactive)
GCUGCUCUGCUAUAAGUAUTT against Kptn | -0.269 (inactive)
CCGUAACCCAGAAAAUGUATT against Eva1a | -2.01 (active)
GAAUUACACACAGGCCUGATT against Olfr1048 | 0.306 (inactive)
CGCUUUAGUGACUUUCAAATT against Metrnl | -0.583 (inactive)
GGCUGACAGUAACAAGUGGTT against Fignl1 | 3.72 (active)
GCGGAGUGUGAAACACUGATT against Ccdc32 | 0.842 (inactive)
GCAUAAGCCACACCCUCUGTT against Cops7a | 1.03 (inactive)
GGAUCACUUUUAGUUUUCUTT against C230013L11Rik | -0.0242 (inactive)
CCCUAGAAGAAUCAAGCUCTT against Prune2 | -1.35 (inactive)
GGCCCUGUUAGUGCUAUACTT against Amh | -1.15 (inactive)
GGGAUUUGAGCAUCUUUCCTT against Lrrc40 | 0.571 (inactive)
GCGCGACCUUCGAAUGUAATT against Rnf5 | -0.834 (inactive)
CCUGAACGUGAGUGGAGAATT against Man1c1 | -0.8 (inactive)
GGGCAAGCCACUCAUGUUGTT against Me2 | -0.997 (inactive)
GGAUUUAAGUGCCCGGUAUTT against Znrf2 | 1.34 (inactive)
CGGUUACAGGUGAAAUCCUTT against Sval1 | -1.36 (inactive)
CCUCUACAUCAGAGUAUGATT against Defb21 | 2.22 (active)
CCUCAACUGGUUCCCUAACTT against Spatc1 | -1.73 (inactive)
GGAUUUUCAAAGAGGACACTT against Cdca7l | 0.735 (inactive)
GCUACUUGCUCAUACAAAGTT against Rag2 | 0.65 (inactive)
